Source: PubChem BioAssay (Tox21)
A number with no mark means an inactive call. Records with an inconclusive call do not appear. A call without a number means that no potency is given here. Activity calls are given as the source filed them. Unless noted, calls follow the shape of the dose curve; as a rule, active = well fitted curve in the direction sought with a large enough effect in the repeat runs; inconclusive = weak or mixed curves; inactive = no such curve, though single readings can be large; an effect the other way counts as inactive or inconclusive.

Tests used:
[1] = Human pregnane X receptor (PXR) small molecule agonists, qHTS cell viability counter screen (AID 1346977); also: nearly all actives have a fitted effect of over 50% in size; also: potency is read from the fitted curve at half-maximal effect
Outline: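 After a 5hr pre-incubation, PXR-Luc HepG2 cells received compounds plus positive control in DMSO and were kept 24hr at 37C. Cell viability was quantified by fluorescence from CellTiter-Fluor added for the final hour.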

[2] = Caspase-3/7 induction in HepG2 cells by small molecules, qHTS assay (AID 1346978); also: nearly all actives have a fitted effect of over 15% in size
Outline: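 Wild-type HepG2 cells (2,000/well) were settled 5 h at 37 C, 5% CO2, then exposed to compounds in DMSO for 17 h. Caspase-3/7 activity was read by luminescence 30 min after adding Caspase-Glo 3/7 reagent at room temperature.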

[3] = Caspase-3/7 induction in CHO-K1 cells by small molecules, qHTS cell viability counter screen (AID 1346979); also: nearly all actives have a fitted effect of over 35% in size; also: potency is read from the fitted curve at half-maximal effect
Outline: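 Multiplexed with Caspase-Glo 3/7 in CHO-K1 cells, this counter screen added CellTiter-Fluor after 16hr of compound exposure and recorded fluorescence 1hr later.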

[4] = Caspase-3/7 induction in CHO-K1 cells by small molecules, qHTS assay (AID 1346980); also: nearly all actives have a fitted effect of over 15% in size
Outline: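 Wild-type cells were seeded at 1,500 per well and settled 5 hr at 37 C, 5% CO2, then exposed to DMSO-dissolved compounds for 17 hr. Caspase-Glo 3/7 reagent was added, and luminescence was read after 30min at room temperature.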

[5] = molecular target: Nuclear receptor subfamily 1 group I member 2 (Homo sapiens) (UniProt O75469); test: Human pregnane X receptor (PXR) small molecule agonists, qHTS assay (AID 1346982); also: nearly all actives have a fitted effect of over 35% in size; also: potency is read from the fitted curve at half-maximal effect
Outline: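 HepG2 PXR-Luc reporter line, 5% charcoal-stripped FBS; 5 hr pre-incubation, compound (DMSO) 24 hr at 37 C/5% CO2; ONE-Glo 30 min RT; luminescence read-out.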

[6] = molecular target: Nuclear receptor subfamily 1 group I member 2 (Rattus norvegicus) (UniProt Q9R1A7); test: Rat pregnane X receptor (rPXR) activation by small molecules, qHTS assay (AID 1346983); details: rPXR luciferase reporter cells, One-Glo luminescence, 24 h; max activation: hits give high values; also: nearly all actives have a fitted effect of over 20% in size
Outline: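 Cell-based rPXR luciferase reporter assay, 2,000 cells per well, rested 5hr at 37 C before compound addition in DMSO, then 24 hr at 37 C. One-Glo reagent was added and luminescence read after 30 min at room temperature.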

[7] = molecular target: Nuclear receptor subfamily 1 group I member 2 (Homo sapiens) (UniProt O75469); test: CYP3A4 induction through human pregnane X receptor (PXR) by small molecules, qHTS assay (AID 1346984); also: nearly all actives have a fitted effect of over 40% in size
Outline: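 HepG2-derived DPX-2 line carrying PXR plus a CYP3A4-promoter luciferase reporter; cells plated 5 hr, compound-exposed 24 hr at 37C. CYP3A4 activity probed with 3uM (final) Luciferin-IPA for 3hr, then luciferase read after One-Glo.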

[8] = molecular target: Nuclear receptor subfamily 1 group I member 2 (Homo sapiens) (UniProt O75469); test: Human pregnane X receptor (PXR) activation by small molecules, qHTS assay (AID 1346985); also: nearly all actives have a fitted effect of over 40% in size
Outline: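 DPX-2 cells (HepG2 co-transfected with a PXR response element and a CYP3A4-promoter luciferase construct) were seeded at 2,000 per well, rested 5 hr at 37C, then exposed to DMSO-dissolved compounds for 24 hr. Activation was read as luciferase luminescence.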

[9] = molecular target: Voltage-gated inwardly rectifying potassium channel KCNH2 (Homo sapiens) (UniProt Q12809); test: Human Ether-a-go-go-Related Gene (hERG) channel small molecule antagonists: fluorescence cell-based qHTS assay (AID 1671200); also: nearly all actives have a fitted effect of over 50% in size; also: potency is read from the fitted curve at half-maximal effect
Outline: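 Cell line hERG-U2OS; dye FluxOR II, 1 h RT dark; Tl+ stimulus; ex 480/em 540 nm, read each second for 2 min.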

[10] = Caspase-3/7 induction in HepG2 cells by small molecules, qHTS cell viability counter screen (AID 1346981); also: series mostly up to about 92 µM; nearly all actives have a fitted effect of over 30% in size
Outline: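 Fluorescence read-out of live-cell protease activity (CellTiter-Fluor) after 1 hr with reagent. This was measured in the same wells as the caspase-3/7 luminescence, on HepG2 cells exposed to DMSO-dissolved compounds for 16 hr at 37 C.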

[11] = molecular target: Acetylcholinesterase (Homo sapiens) (UniProt P22303); test: Acetylcholinesterase (AChE) small molecule antagonists: colormetric cell-based qHTS assay (AID 1347395; calls by dose curve; also: nearly all actives have a fitted effect of over 30% in size; also: potency is read from the fitted curve at half-maximal effect)
Outline: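 In this cell-based qHTS, attached SH-SY5Y cells were treated with test chemicals for 30 min, after which acetylthiocholine hydrolysis was followed by DTNB colour development over 90 min at 37 C.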

[12] = molecular target: Acetylcholinesterase (Homo sapiens) (UniProt P22303); test: Acetylcholinesterase (AChE) small molecule antagonists: enzyme-based qHTS assay (AID 1347397; calls by dose curve; also: nearly all actives have a fitted effect of over 55% in size; also: potency is read from the fitted curve at half-maximal effect); details: Potency: AChE enzyme activity inhibition
Outline: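 Compound or DMSO vehicle was pin-transferred onto recombinant human AChE (50 mU/mL as dispensed) and left 30 min at room temperature. Acetylthiocholine with DTNB then started the reaction, read colorimetrically 10 min later.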

[13] = molecular target: Acetylcholinesterase (Homo sapiens) (UniProt P22303); test: Acetylcholinesterase (AChE) small molecule antagonists: fluorescence cell-based qHTS assay (AID 1347398; calls by dose curve; also: nearly all actives have a fitted effect of over 50% in size; also: potency is read from the fitted curve at half-maximal effect); details: Potency: AChE activity
Outline: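 Using neuroblastoma SH-SY5Y cells as the enzyme source, test chemicals are preincubated 30 min at 37 C; AChE-driven acetylthiocholine cleavage is then quantified by thiocholine-dependent Thiolite Green fluorescence after 40 min at room temperature.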

[14] = molecular target: Acetylcholinesterase (Homo sapiens) (UniProt P22303); test: Acetylcholinesterase (AChE) small molecule antagonists: enzyme-based qHTS assay with human liver microsomes (AID 1347399; calls by dose curve; also: nearly all actives have a fitted effect of over 60% in size; also: potency is read from the fitted curve at half-maximal effect); details: Potency: qHTS inhibition
Outline: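 Recombinant human AChE (50 mU/mL in the enzyme mix) and human liver microsomes (0.25 mg/mL final) were preincubated with compound and NADPH (0.25 mg/mL final) for 30 min at 37 C. Acetylthiocholine/DTNB was then added; thiocholine was read colorimetrically after 10 min at room temperature.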

[15] = molecular target: Cytochrome P450 2D6 (Homo sapiens) (UniProt P10635); test: Cytochrome P450 Family 2 Subfamily D Member 6 (CYP2D6) small molecule antagonists: luciferase reporter qHTS assay (AID 1671196); also: nearly all actives have a fitted effect of over 50% in size; also: potency is read from the fitted curve at half-maximal effect
Outline: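 Luminogenic proluciferin substrate, CYP2D6 enzyme; 10 min RT preincubation with compound, NADPH regeneration system added, 1 h RT. Stop/detection reagent, 20 min RT, luminescence read (RLU). Signal proportional to CYP activity.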

[16] = molecular target: Cytochrome P450 2C19 (Homo sapiens) (UniProt P33261); test: Cytochrome P450 Family 2 Subfamily C Member 19 (CYP2C19) small molecule antagonists: luciferase reporter qHTS assay (AID 1671197); also: nearly all actives have a fitted effect of over 65% in size; also: potency is read from the fitted curve at half-maximal effect
Outline: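 Luminescent readout of CYP2C19 activity: luciferin product detected 20 min after adding detection reagent. Before that, compound and enzyme-substrate mix preincubated 10 min at room temperature; NADPH-regenerating system started a 1 h, 37C reaction. Ketoconazole as positive control.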

[17] = molecular target: Cytochrome P450 2C9 (Homo sapiens) (UniProt P11712); test: Cytochrome P450 Family 2 Subfamily C Member 9 (CYP2C9) small molecule antagonists: luciferase reporter qHTS assay (AID 1671198); also: nearly all actives have a fitted effect of over 50% in size; also: potency is read from the fitted curve at half-maximal effect
Outline: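 CYP2C9 activity was measured with a P450-Glo proluciferin substrate. Enzyme–substrate mix was held with compound for 10 min at room temperature, then NADPH regeneration solution was added for 1 h at 37C. Luciferin product was read as luminescence.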

[18] = molecular target: Cytochrome P450 1A2 (Homo sapiens) (UniProt P05177); test: Cytochrome P450 Family 1 Subfamily A Member 2 (CYP1A2) small molecule antagonists: luciferase reporter qHTS assay (AID 1671199); also: nearly all actives have a fitted effect of over 50% in size; also: potency is read from the fitted curve at half-maximal effect
Outline: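 Luminescence readout (relative luminescence units) after luciferin detection reagent, 20 min RT. Preceded by 1 h room-temperature CYP1A2 reaction with NADPH regeneration solution following 10 min compound preincubation with enzyme and proluciferin substrate. Furafylline positive control.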

[19] = molecular target: Cytochrome P450 3A4 (Homo sapiens) (UniProt P08684); test: Cytochrome P450 Family 3 Subfamily A Member 4 (CYP3A4) small molecule antagonists: luciferase reporter qHTS assay (AID 1671201)
Outline: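 Room-temperature assay throughout: 10 min compound–enzyme/substrate preincubation, 1 h reaction after NADPH regeneration solution, 20 min detection. Luciferin formed from proluciferin substrate is quantified by luminescence.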

Acetylcholinesterase (Homo sapiens), sequence (P22303 whole entry, looked up): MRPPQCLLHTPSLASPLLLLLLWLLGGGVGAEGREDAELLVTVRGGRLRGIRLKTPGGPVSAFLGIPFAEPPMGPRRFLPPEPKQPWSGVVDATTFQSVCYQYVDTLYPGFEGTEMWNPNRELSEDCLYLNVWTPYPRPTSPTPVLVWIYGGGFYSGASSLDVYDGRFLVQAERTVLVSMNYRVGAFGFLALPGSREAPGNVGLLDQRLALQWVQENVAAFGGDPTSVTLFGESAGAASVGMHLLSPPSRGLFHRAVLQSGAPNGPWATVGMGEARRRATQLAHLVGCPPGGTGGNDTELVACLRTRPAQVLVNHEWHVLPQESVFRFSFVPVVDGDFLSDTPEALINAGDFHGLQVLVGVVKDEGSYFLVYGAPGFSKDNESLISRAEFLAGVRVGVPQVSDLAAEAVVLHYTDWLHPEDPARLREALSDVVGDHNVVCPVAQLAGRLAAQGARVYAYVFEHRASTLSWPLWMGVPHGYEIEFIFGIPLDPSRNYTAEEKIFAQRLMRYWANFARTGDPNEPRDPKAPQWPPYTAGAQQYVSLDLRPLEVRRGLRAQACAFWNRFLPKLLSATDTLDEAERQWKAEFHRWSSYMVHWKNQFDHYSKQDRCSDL
Cytochrome P450 3A4 (Homo sapiens), sequence (P08684 whole entry, looked up): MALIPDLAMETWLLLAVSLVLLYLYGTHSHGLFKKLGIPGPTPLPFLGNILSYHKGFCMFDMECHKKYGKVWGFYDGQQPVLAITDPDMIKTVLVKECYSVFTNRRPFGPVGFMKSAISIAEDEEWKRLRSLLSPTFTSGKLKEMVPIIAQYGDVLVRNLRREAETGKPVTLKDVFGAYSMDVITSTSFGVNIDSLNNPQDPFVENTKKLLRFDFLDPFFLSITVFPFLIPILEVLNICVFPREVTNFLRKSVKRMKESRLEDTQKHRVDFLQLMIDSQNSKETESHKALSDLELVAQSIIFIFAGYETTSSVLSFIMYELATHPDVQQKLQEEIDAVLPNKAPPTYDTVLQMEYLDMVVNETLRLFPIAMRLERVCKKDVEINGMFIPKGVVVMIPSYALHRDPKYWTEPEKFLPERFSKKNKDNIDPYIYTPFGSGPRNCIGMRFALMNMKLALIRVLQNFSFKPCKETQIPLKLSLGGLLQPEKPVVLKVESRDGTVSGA
Cytochrome P450 2D6 (Homo sapiens), sequence (P10635 whole entry, looked up): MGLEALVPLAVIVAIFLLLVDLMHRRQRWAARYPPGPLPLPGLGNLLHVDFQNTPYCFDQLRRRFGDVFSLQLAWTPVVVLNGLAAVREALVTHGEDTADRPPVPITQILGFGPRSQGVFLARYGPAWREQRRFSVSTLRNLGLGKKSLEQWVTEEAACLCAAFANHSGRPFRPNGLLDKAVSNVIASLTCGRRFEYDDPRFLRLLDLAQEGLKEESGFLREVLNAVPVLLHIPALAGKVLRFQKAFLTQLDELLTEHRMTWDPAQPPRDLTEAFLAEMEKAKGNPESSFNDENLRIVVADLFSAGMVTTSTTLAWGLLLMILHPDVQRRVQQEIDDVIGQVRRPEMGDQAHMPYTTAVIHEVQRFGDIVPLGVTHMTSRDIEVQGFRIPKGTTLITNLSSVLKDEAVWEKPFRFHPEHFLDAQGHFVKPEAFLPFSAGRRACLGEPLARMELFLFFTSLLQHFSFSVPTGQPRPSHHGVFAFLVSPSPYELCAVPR
Voltage-gated inwardly rectifying potassium channel KCNH2 (Homo sapiens), sequence (Q12809 whole entry, looked up): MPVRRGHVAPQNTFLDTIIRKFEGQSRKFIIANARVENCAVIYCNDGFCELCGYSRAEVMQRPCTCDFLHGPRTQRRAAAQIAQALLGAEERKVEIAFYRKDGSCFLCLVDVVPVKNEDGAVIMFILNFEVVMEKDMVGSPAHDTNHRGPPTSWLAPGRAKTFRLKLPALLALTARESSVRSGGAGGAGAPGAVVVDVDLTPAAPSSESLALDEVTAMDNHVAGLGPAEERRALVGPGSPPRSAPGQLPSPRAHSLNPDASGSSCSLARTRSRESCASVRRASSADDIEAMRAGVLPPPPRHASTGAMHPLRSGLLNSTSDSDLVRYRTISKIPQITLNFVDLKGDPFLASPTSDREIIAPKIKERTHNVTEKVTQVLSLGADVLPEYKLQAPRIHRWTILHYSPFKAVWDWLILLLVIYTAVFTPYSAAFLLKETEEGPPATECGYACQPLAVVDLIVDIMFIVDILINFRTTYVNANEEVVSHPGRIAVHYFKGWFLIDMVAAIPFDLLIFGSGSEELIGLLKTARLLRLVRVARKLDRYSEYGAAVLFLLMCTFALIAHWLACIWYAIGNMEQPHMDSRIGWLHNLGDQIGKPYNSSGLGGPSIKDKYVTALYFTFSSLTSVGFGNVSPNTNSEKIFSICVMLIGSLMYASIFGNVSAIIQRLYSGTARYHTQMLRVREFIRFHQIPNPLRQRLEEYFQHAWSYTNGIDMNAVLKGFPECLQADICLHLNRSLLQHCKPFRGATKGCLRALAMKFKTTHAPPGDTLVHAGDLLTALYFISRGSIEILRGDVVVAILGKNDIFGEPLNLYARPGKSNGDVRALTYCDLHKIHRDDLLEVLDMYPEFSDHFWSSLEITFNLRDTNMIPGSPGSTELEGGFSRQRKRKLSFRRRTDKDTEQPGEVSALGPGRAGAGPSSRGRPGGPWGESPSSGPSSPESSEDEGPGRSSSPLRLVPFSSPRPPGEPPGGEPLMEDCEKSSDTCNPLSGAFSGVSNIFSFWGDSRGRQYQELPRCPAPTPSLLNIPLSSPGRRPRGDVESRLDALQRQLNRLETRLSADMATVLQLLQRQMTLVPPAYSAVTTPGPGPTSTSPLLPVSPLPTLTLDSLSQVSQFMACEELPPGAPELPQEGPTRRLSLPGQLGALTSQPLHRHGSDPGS
Cytochrome P450 2C9 (Homo sapiens), sequence (P11712 whole entry, looked up): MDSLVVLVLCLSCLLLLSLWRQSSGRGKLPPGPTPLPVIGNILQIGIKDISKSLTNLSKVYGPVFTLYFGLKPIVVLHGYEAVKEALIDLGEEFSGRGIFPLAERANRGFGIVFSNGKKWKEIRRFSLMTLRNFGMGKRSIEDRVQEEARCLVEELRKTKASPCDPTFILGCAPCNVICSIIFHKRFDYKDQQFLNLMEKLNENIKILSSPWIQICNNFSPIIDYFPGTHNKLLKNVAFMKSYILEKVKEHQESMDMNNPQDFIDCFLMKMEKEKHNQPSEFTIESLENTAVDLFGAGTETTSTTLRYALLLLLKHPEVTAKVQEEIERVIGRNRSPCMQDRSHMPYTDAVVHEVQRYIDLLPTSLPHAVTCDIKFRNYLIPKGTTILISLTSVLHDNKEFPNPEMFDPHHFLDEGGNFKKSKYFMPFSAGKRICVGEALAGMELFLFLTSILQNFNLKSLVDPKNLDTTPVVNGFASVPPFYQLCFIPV
Nuclear receptor subfamily 1 group I member 2 (Homo sapiens), sequence (O75469 whole entry, looked up): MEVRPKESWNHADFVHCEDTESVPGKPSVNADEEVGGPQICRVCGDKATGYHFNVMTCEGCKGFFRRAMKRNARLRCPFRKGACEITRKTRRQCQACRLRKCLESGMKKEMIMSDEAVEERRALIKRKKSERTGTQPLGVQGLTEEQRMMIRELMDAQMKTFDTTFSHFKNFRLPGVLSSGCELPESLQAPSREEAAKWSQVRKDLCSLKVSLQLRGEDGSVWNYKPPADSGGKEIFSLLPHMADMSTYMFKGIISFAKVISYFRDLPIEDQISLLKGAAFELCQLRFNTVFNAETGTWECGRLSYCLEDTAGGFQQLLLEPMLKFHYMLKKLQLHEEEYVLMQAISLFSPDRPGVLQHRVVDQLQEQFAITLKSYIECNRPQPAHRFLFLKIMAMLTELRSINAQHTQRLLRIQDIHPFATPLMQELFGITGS
Cytochrome P450 1A2 (Homo sapiens), sequence (P05177 whole entry, looked up): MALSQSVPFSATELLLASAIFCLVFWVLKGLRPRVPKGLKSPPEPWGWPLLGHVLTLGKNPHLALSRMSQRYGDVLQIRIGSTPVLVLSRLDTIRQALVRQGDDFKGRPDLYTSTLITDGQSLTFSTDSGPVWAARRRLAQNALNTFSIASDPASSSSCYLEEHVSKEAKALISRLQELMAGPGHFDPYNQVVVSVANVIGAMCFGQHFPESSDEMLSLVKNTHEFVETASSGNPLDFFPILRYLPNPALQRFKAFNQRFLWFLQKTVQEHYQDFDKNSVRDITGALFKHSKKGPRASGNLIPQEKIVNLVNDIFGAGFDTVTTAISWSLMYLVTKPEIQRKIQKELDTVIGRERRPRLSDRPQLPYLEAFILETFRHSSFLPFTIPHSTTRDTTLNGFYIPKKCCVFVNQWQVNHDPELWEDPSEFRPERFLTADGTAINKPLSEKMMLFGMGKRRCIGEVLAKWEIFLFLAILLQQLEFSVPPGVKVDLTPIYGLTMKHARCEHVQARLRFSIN
Cytochrome P450 2C19 (Homo sapiens), sequence (P33261 whole entry, looked up): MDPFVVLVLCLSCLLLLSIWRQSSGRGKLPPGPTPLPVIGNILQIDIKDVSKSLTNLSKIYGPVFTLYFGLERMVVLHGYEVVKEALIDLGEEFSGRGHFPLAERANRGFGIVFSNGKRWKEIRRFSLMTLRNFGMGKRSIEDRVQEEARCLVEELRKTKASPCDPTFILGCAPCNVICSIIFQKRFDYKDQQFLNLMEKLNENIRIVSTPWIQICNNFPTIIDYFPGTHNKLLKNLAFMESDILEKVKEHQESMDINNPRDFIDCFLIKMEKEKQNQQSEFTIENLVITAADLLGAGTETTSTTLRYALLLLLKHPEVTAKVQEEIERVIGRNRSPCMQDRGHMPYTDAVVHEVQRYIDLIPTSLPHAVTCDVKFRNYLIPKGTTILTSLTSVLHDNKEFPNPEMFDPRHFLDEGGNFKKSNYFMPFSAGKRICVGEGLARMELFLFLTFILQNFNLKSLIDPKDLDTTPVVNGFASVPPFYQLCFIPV

Compound | Potency [1] | Potency [2] | Potency [3] | Potency [4] | Potency [5] | max activation [6] [%] | Potency [7] | Potency [8] | Potency [9] | Potency [10] | Potency [11] | Potency [12] | Potency [13] | Potency [14] | Potency [15] | Potency [16] | Potency [17] | Potency [18] | Potency [19]
COc1ccc(Cc2nccc3cc(OC)c(OC)cc23)cc1OC | 9.44 µM (active) | inactive | 13.3 µM (active) | inactive | 16.8 µM (active) | -16.6 | inactive | inactive | inactive | – | – | – | – | – | – | – | – | – | –
CC1(C)C(C=C(Cl)Cl)C1C(=O)OC(C#N)c1ccc(F)c(Oc2ccccc2)c1 (stereo not drawn) | inactive | inactive | – | inactive | inactive | – | – | – | inactive | inactive | inactive | inactive | inactive | inactive | 28.3 µM (active) | 10 µM (active) | 3.17 µM (active) | inactive | inactive
CN/C(=N\[N+](=O)[O-])NCc1cnc(Cl)s1 | inactive | inactive | – | inactive | inactive | – | – | – | inactive | inactive | inactive | inactive | inactive | inactive | – | – | inactive | – | inactive
CNC(=O)O/N=C(\C)C(C)S(C)(=O)=O (stereo not drawn) | inactive | inactive | inactive | inactive | – | – | – | – | inactive | inactive | 355 µM (active) | – | 447 µM (active) | inactive | – | – | inactive | inactive | inactive
Cc1ccc(C)c2ccccc12 | inactive | inactive | – | inactive | inactive | – | – | – | inactive | inactive | inactive | inactive | – | inactive | inactive | inactive | – | inactive | inactive
CCNc1nc(NC(C)C(C)C)nc(SC)n1 (stereo not drawn) | inactive | inactive | – | inactive | 30.6 µM (active) | – | – | – | inactive | inactive | inactive | – | inactive | inactive | inactive | – | – | 25.2 µM (active) | inactive
O=S(=O)(O)F | inactive | inactive | inactive | inactive | 53.8 µM (active) | – | – | – | inactive | – | inactive | inactive | inactive | inactive | – | – | inactive | – | inactive
COC(=O)c1cc(Oc2ccc(Cl)cc2Cl)ccc1[N+](=O)[O-] | inactive | inactive | – | inactive | 54.5 µM (active) | – | – | – | 17.4 µM (active) | inactive | inactive | inactive | inactive | inactive | 22.4 µM (active) | 2.52 µM (active) | 7.1 µM (active) | 15.9 µM (active) | inactive
CCOP(=O)(OCC)Oc1cc(C)nc(C(C)C)n1 | inactive | inactive | – | inactive | inactive | – | – | – | inactive | inactive | 0.142 µM (active) | 5.67 µM (active) | 0.714 µM (active) | 25.3 µM (active) | – | – | inactive | – | inactive
O=C(NC(=O)c1c(F)cccc1F)Nc1ccc(Oc2ccc(C(F)(F)F)cc2Cl)cc1F | inactive | inactive | 61.1 µM (active) | inactive | 19.3 µM (active) | – | – | – | 34.7 µM (active) | – | inactive | inactive | inactive | inactive | inactive | inactive | – | inactive | inactive
CCc1cccc(C)c1N(C(=O)CCl)[C@@H](C)COC | inactive | inactive | – | inactive | 7.7 µM (active) | – | – | – | inactive | inactive | inactive | inactive | inactive | inactive | inactive | 5.64 µM (active) | – | – | –
O=C(Nc1ccc(F)cc1F)c1cccnc1Oc1cccc(C(F)(F)F)c1 | inactive | inactive | – | inactive | 4.24 µM (active) | – | – | – | inactive | inactive | inactive | inactive | inactive | inactive | – | – | – | 7.81 µM (active) | inactive
CCCCN(CCCC)C(=S)[S-].CCCCN(CCCC)C(=S)[S-].[Ni+2] | inactive | inactive | inactive | inactive | inactive | – | – | – | inactive | – | inactive | – | inactive | inactive | inactive | inactive | – | – | inactive
CC(Cc1ccc2c(c1)OCO2)NO (stereo not drawn) | inactive | inactive | – | inactive | inactive | – | – | – | inactive | inactive | inactive | inactive | – | inactive | – | 48.6 µM (active) | 34.4 µM (active) | – | –
